Assay results from PubChem BioAssay AID1159580 (chemical genetic matrix, 2015).
“And” between values parts separate entries of the source, which are not always exact repeats. Equal values may be shown once. Screen size: about 5,500 compounds; about 2,000 (36%) were called active. Roughly 18% stayed inconclusive and do not appear here. Cut-off read from the data, not from the text of the source: active = normalized growth mostly below about 0.91 (no sharp cut-off); inconclusive = no clear call, values can overlap the other calls; inactive = mostly above about 0.92. This is one part of the list.

Experiment: chemical genetic growth profiling, strain panel (AID 1159580);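 note: tested at 20 µM; growth read once vehicle control cultures reached saturation at 30 °C; 1 = growth at the plate median or of vehicle wells; lower values mean less growth of the strain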
Details: growth OD

Measured: normalized growth

COC(=O)C[C@H]1C(C)(C)C(=O)[C@@H]2CC3=C(CC[C@]4(C)C3=CC(=O)O[C@H]4c3ccoc3)[C@@]1(C)C2=O
inactive: S. cerevisiae deletion strains, locus YAL021C, strain ccr4, hits give low values 1.02 | S. cerevisiae deletion strains, locus YAL026C, strain drs2, hits give low values 0.985 | S. cerevisiae deletion strains, locus YAL030W, strain snc1, hits give low values 0.979 | S. cerevisiae deletion strains, locus YBL061C, strain skt5, hits give low values 0.986 | S. cerevisiae deletion strains, locus YBR009C, strain hhf1, hits give low values 0.983 | S. cerevisiae deletion strains, locus YBR021W, strain FUR4, hits give low values 0.992 | S. cerevisiae deletion strains, locus YBR023C, strain chs3, hits give low values 0.976 | S. cerevisiae deletion strains, locus YBR171W, strain sec66, hits give low values 0.947 | S. cerevisiae deletion strains, locus YBR229C, strain ROT2, hits give low values 1 | S. cerevisiae deletion strains, locus YBR231C, strain swc5, hits give low values 0.968 | S. cerevisiae deletion strains, locus YBR279W, strain paf1, hits give low values 0.988 | S. cerevisiae deletion strains, locus YCL011C, strain gbp2, hits give low values 0.953 | S. cerevisiae deletion strains, locus YCL016C, strain dcc1, hits give low values 0.993 | S. cerevisiae deletion strains, locus YCL029C, strain bik1, hits give low values 1.02 | S. cerevisiae deletion strains, locus YCL061C, strain MRC1, hits give low values 1 | S. cerevisiae deletion strains, locus YCL069W, strain vba3, hits give low values 0.958 | S. cerevisiae deletion strains, locus YCR088W, strain abp1, hits give low values 0.96 | S. cerevisiae deletion strains, locus YDL005C, strain med2, hits give low values 0.966 | S. cerevisiae deletion strains, locus YDL035C, strain GPR1, hits give low values 0.996 | S. cerevisiae deletion strains, locus YDL040C, strain nat1, hits give low values 0.966 | S. cerevisiae deletion strains, locus YDL074C, strain BRE1, hits give low values 1 | S. cerevisiae deletion strains, locus YDL101C, strain DUN1, hits give low values 1 | S. cerevisiae deletion strains, locus YDL134C, strain PPH21, hits give low values 1 | S. cerevisiae deletion strains, locus YDL185W, strain tfp1, hits give low values 1.01 | S. cerevisiae deletion strains, locus YDL192W, strain arf1, hits give low values 1.02 | S. cerevisiae deletion strains, locus YDR001C, strain nth1, hits give low values 0.979 | S. cerevisiae deletion strains, locus YDR069C, strain doa4, hits give low values 0.961 | S. cerevisiae deletion strains, locus YDR101C, strain arx1, hits give low values 1.01 | S. cerevisiae deletion strains, locus YDR137W, strain rgp1, hits give low values 1 | S. cerevisiae deletion strains, locus YDR159W, strain sac3, hits give low values 0.962 | S. cerevisiae deletion strains, locus YDR162C, strain NBP2, hits give low values 1.01 | S. cerevisiae deletion strains, locus YDR195W, strain ref2 0.956 | S. cerevisiae deletion strains, locus YDR297W, strain sur2, hits give low values 0.977 | S. cerevisiae deletion strains, locus YDR318W, strain mcm21, hits give low values 1.02 | S. cerevisiae deletion strains, locus YDR334W, strain swr1, hits give low values 0.961 | S. cerevisiae deletion strains, locus YDR335W, strain msn5, hits give low values 0.968 | S. cerevisiae deletion strains, locus YDR388W, hits give low values 1.01 | S. cerevisiae deletion strains, locus YDR392W, strain spt3, hits give low values 0.96 | S. cerevisiae deletion strains, locus YDR502C, strain sam2, hits give low values 1 | S. cerevisiae deletion strains, locus YEL003W, strain gim4, hits give low values 0.973 | S. cerevisiae deletion strains, locus YEL037C, strain rad23, hits give low values 0.962 | S. cerevisiae deletion strains, locus YEL061C, strain CIN8 (second series), hits give low values 0.958 | S. cerevisiae deletion strains, locus YEL061C, strain CIN8, hits give low values 0.999 | S. cerevisiae deletion strains, locus YER015W, strain faa2, hits give low values 0.985 | S. cerevisiae deletion strains, locus YER016W, strain bim1, hits give low values 0.971 | S. cerevisiae deletion strains, locus YER110C, hits give low values 1.02 | S. cerevisiae deletion strains, locus YER111C, strain swi4, hits give low values 0.953 | S. cerevisiae deletion strains, locus YER155C, strain BEM2 (second series), hits give low values 0.988 | S. cerevisiae deletion strains, locus YER155C, strain BEM2, hits give low values 1 | S. cerevisiae deletion strains, locus YER167W, strain BCK2, hits give low values 1.01 | S. cerevisiae deletion strains, locus YFR010W, strain ubp6, hits give low values 0.961 | S. cerevisiae deletion strains, locus YGL078C, strain dbp3, hits give low values 1.03 | S. cerevisiae deletion strains, locus YGL086W, strain mad1, hits give low values 1 | S. cerevisiae deletion strains, locus YGL167C, strain pmr1, hits give low values 0.988 | S. cerevisiae deletion strains, locus YGL173C, strain kem1, hits give low values 0.975 | S. cerevisiae deletion strains, locus YGL227W, strain vid30, hits give low values 0.976 | S. cerevisiae deletion strains, locus YGL240W, strain doc1, hits give low values 0.954 | S. cerevisiae deletion strains, locus YGL248W, strain PDE1, hits give low values 1.01 | S. cerevisiae deletion strains, locus YGL253W, strain hxk2, hits give low values 0.951 | S. cerevisiae deletion strains, locus YGR135W, strain pre9, hits give low values 1.01 | S. cerevisiae deletion strains, locus YGR229C, strain SMI1, hits give low values 1.01 | S. cerevisiae deletion strains, locus YGR252W, strain gcn5, hits give low values 1 | S. cerevisiae deletion strains, locus YHR013C, strain ard1, hits give low values 0.981 | S. cerevisiae deletion strains, locus YHR027C, strain rpn1, hits give low values 0.994 | S. cerevisiae deletion strains, locus YHR030C, strain SLT2, hits give low values 0.985 | S. cerevisiae deletion strains, locus YHR079C, strain IRE1 (second series), hits give low values 1.02 | S. cerevisiae deletion strains, locus YHR079C, strain IRE1, hits give low values 0.974 | S. cerevisiae deletion strains, locus YHR094C, strain hxt1, hits give low values 1.01 | S. cerevisiae deletion strains, locus YHR129C, strain ARP1, hits give low values 0.998 | S. cerevisiae deletion strains, locus YHR142W, strain chs7, hits give low values 0.965 | S. cerevisiae deletion strains, locus YHR200W, strain rpn10, hits give low values 0.996 | S. cerevisiae deletion strains, locus YIL066C, strain RNR3, hits give low values 0.999 | S. cerevisiae deletion strains, locus YIL073C, strain SPO22, hits give low values 1.09 | S. cerevisiae deletion strains, locus YIL125W, strain kgd1, hits give low values 1.01 | S. cerevisiae deletion strains, locus YIR030C, strain dcg1, hits give low values 1.02 | S. cerevisiae deletion strains, locus YJL092W, strain hpr5, hits give low values 0.964 | S. cerevisiae deletion strains, locus YJL095W, strain BCK1 (second series), hits give low values 0.99 | S. cerevisiae deletion strains, locus YJL095W, strain BCK1, hits give low values 1.01 and 0.983 | S. cerevisiae deletion strains, locus YJL115W, strain asf1, hits give low values 0.97 | S. cerevisiae deletion strains, locus YJL129C, strain trk1, hits give low values 0.959 | S. cerevisiae deletion strains, locus YJL134W, strain LCB3, hits give low values 1 | S. cerevisiae deletion strains, locus YJL154C, strain vps35, hits give low values 0.966 | S. cerevisiae deletion strains, locus YJL164C, strain tpk1, hits give low values 0.994 | S. cerevisiae deletion strains, locus YJL166W, strain qcr8, hits give low values 0.973 | S. cerevisiae deletion strains, locus YJL168C, strain set2, hits give low values 1.02 | S. cerevisiae deletion strains, locus YJL187C, strain SWE1 (second series), hits give low values 1.01 | S. cerevisiae deletion strains, locus YJL187C, strain SWE1, hits give low values 0.993 | S. cerevisiae deletion strains, locus YJR066W, strain TOR1, hits give low values 0.928 | S. cerevisiae deletion strains, locus YKL009W, strain mrt4, hits give low values 1.01 | S. cerevisiae deletion strains, locus YKL068W, hits give low values 1.01 | S. cerevisiae deletion strains, locus YKL085W, strain MDH1 (second series), hits give low values 1.01 | S. cerevisiae deletion strains, locus YKL085W, strain MDH1, hits give low values 1.01 | S. cerevisiae deletion strains, locus YKL160W, strain elf1, hits give low values 0.995 | S. cerevisiae deletion strains, locus YKR001C, strain vps1, hits give low values 1.01 | S. cerevisiae deletion strains, locus YKR026C, strain gcn3, hits give low values 0.975 | S. cerevisiae deletion strains, locus YKR091W, strain srl3, hits give low values 0.984 | S. cerevisiae deletion strains, locus YLL001W, strain dnm1, hits give low values 1 | S. cerevisiae deletion strains, locus YLL026W, hits give low values 0.982 | S. cerevisiae deletion strains, locus YLL041C, strain sdh2, hits give low values 0.972 | S. cerevisiae deletion strains, locus YLR027C, strain aat2, hits give low values 0.984 | S. cerevisiae deletion strains, locus YLR039C, strain RIC1, hits give low values 1.03 | S. cerevisiae deletion strains, locus YLR058C, strain SHM2, hits give low values 1.01 | S. cerevisiae deletion strains, locus YLR102C, strain apc9, hits give low values 1.02 | S. cerevisiae deletion strains, locus YLR113W, strain HOG1, hits give low values 1.02 | S. cerevisiae deletion strains, locus YLR221C, strain rsa3, hits give low values 0.958 | S. cerevisiae deletion strains, locus YLR258W, strain gsy2, hits give low values 0.961 | S. cerevisiae deletion strains, locus YLR262C, strain YPT6 (second series), hits give low values 1.04 | S. cerevisiae deletion strains, locus YLR262C, strain YPT6, hits give low values 1.09 | S. cerevisiae deletion strains, locus YLR268W, strain sec22, hits give low values 1.01 | S. cerevisiae deletion strains, locus YLR320W, strain mms22, hits give low values 0.963 | S. cerevisiae deletion strains, locus YLR342W, strain FKS1, hits give low values 0.963 | S. cerevisiae deletion strains, locus YLR357W, strain rsc2, hits give low values 0.963 | S. cerevisiae deletion strains, locus YLR370C, strain arc18, hits give low values 0.956 | S. cerevisiae deletion strains, locus YLR371W, strain rom2, hits give low values 1.02 | S. cerevisiae deletion strains, locus YLR384C, strain iki3, hits give low values 0.968 | S. cerevisiae deletion strains, locus YLR418C, strain cdc73, hits give low values 1.03 | S. cerevisiae deletion strains, locus YML016C, strain PPZ1, hits give low values 1.05 | S. cerevisiae deletion strains, locus YML032C, strain rad52, hits give low values 1.01 | S. cerevisiae deletion strains, locus YML120C, strain ndi1, hits give low values 0.976 | S. cerevisiae deletion strains, locus YML124C, strain tub3, hits give low values 1.01 | S. cerevisiae deletion strains, locus YMR058W, strain fet3, hits give low values 0.993 | S. cerevisiae deletion strains, locus YMR078C, strain ctf18, hits give low values 1.03 | S. cerevisiae deletion strains, locus YMR125W, strain sto1, hits give low values 0.975 | S. cerevisiae deletion strains, locus YMR129W, hits give low values 0.988 | S. cerevisiae deletion strains, locus YMR205C, strain PFK2, hits give low values 0.997 | S. cerevisiae deletion strains, locus YMR223W, strain ubp8, hits give low values 1.01 | S. cerevisiae deletion strains, locus YMR231W, strain pep5, hits give low values 0.953 | S. cerevisiae deletion strains, locus YMR307W, strain GAS1, hits give low values 1.03 | S. cerevisiae deletion strains, locus YNL067W, strain RPL9B, hits give low values 1.01 | S. cerevisiae deletion strains, locus YNL071W, strain lat1, hits give low values 0.972 | S. cerevisiae deletion strains, locus YNL183C, strain NPR1, hits give low values 0.942 | S. cerevisiae deletion strains, locus YNL209W, strain ssb2, hits give low values 0.984 | S. cerevisiae deletion strains, locus YNL233W, strain BNI4, hits give low values 0.984 | S. cerevisiae deletion strains, locus YNL248C, strain rpa49, hits give low values 0.977 | S. cerevisiae deletion strains, locus YNL250W, strain rad50, hits give low values 1.02 | S. cerevisiae deletion strains, locus YNL271C, strain bni1, hits give low values 1.01 | S. cerevisiae deletion strains, locus YNL298W, strain CLA4, hits give low values 1.02 | S. cerevisiae deletion strains, locus YNL307C, strain MCK1, hits give low values 1.02 | S. cerevisiae deletion strains, locus YNL322C, strain KRE1 (second series), hits give low values 0.966 | S. cerevisiae deletion strains, locus YNR049C, strain mso1, hits give low values 0.975 | S. cerevisiae deletion strains, locus YNR052C, strain pop2, hits give low values 1.03 | S. cerevisiae deletion strains, locus YOL012C, strain htz1 1.95 | S. cerevisiae deletion strains, locus YOL147C, strain pex11, hits give low values 1.01 | S. cerevisiae deletion strains, locus YOR001W, strain rrp6, hits give low values 0.946 | S. cerevisiae deletion strains, locus YOR061W, strain CKA2, hits give low values 1 | S. cerevisiae deletion strains, locus YOR069W, strain VPS5, hits give low values 1 | S. cerevisiae deletion strains, locus YOR070C, strain gyp1, hits give low values 0.979 | S. cerevisiae deletion strains, locus YOR080W, strain dia2, hits give low values 0.966 | S. cerevisiae deletion strains, locus YOR083W, strain WHI5, hits give low values 1.01 | S. cerevisiae deletion strains, locus YOR106W, strain vam3, hits give low values 0.974 | S. cerevisiae deletion strains, locus YOR136W, strain idh2, hits give low values 1.01 | S. cerevisiae deletion strains, locus YOR144C, strain elg1, hits give low values 1 | S. cerevisiae deletion strains, locus YOR184W, strain ser1, hits give low values 1 | S. cerevisiae deletion strains, locus YOR231W, strain MKK1, hits give low values 0.99 | S. cerevisiae deletion strains, locus YOR265W, strain rbl2, hits give low values 0.972 | S. cerevisiae deletion strains, locus YOR270C, strain vph1, hits give low values 0.963 | S. cerevisiae deletion strains, locus YOR290C, strain snf2, hits give low values 0.992 | S. cerevisiae deletion strains, locus YOR316C, strain cot1, hits give low values 1 | S. cerevisiae deletion strains, locus YPL051W, strain arl3, hits give low values 1 | S. cerevisiae deletion strains, locus YPL078C, strain atp4, hits give low values 0.996 | S. cerevisiae deletion strains, locus YPL106C, strain sse1, hits give low values 0.952 | S. cerevisiae deletion strains, locus YPL240C, strain hsp82, hits give low values 0.978 | S. cerevisiae deletion strains, locus YPL256C, strain CLN2, hits give low values 0.961 | S. cerevisiae deletion strains, locus YPR119W, strain clb2, hits give low values 1.01 | S. cerevisiae deletion strains, locus YPR141C, strain kar3, hits give low values 1.02 | S. cerevisiae deletion strains, locus YPR163C, strain tif3, hits give low values 1 | S. cerevisiae deletion strains, locus YPR167C, strain met16, hits give low values 1.02 | S. cerevisiae deletion strains, strain wtn01, hits give low values 1 | S. cerevisiae strains, strain wild type, hits give low values 0.992
